This excerpt belongs to a sample that is enriched for hits.
Pf Dd2 growth = qHTS Primary assay for Inhibitors of Plasmodium falciparum Dd2 growth in vitro. P. falciparum Dd2 growth, SYBR Green, 72 h. Potency, µM (highest dose often 28.9 µM), actives largely listed as inhibitors. 120,000 compounds, 4.3% hits. AID 1347417, 2020; active means well fitted inhibition curve with a large enough effect; further: nearly all actives have a fitted effect of over 65% in size
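Infected erythrocytes (Dd2, 0.3% parasitemia, 2.5% hematocrit final) are added to compound in RPMI-1640/Albumax II medium, grown 72 h at 37C in low oxygen, then lysed with saponin/Triton-X containing SYBR Green and read by fluorescence.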
Each line names hits and unclear results; the compound was inactive in the other large screens.

CCCc1ccc(S(=O)(=O)N2CCN(C3CCN(CCC(C)C)C3=O)CC2)cc1 (stereo not drawn)	Pf Dd2 growth 5.6µM
CN1CC(=O)N(C2CCNCC2)Cc2c(NCCO)ncnc21	none
Cc1cn2nnc(C(=O)N3CCC(C(=O)NC4CCCCC4)CC3)c2c(=O)[nH]1	none
CC(=O)NCCCC(=O)N1Cc2ccccc2OC2(CCN([S+](C)(=O)[O-])CC2)C1	none
O=C(NCc1cccnc1)C1CC(=O)N(c2n[nH]c3ccccc23)C1 (stereo not drawn)	none
CCN(CC)CCNC(=O)Cn1ncc2c3ccccc3n(Cc3ccc(Cl)cc3)c2c1=O	Pf Dd2 growth 5µM
CN(Cc1ccccc1)Cc1ccccc1C(F)(F)F	none
Cc1ccccc1Cn1cnc2c(oc3ccccc32)c1=O	Pf Dd2 growth 8.9µM
CC(C)(C)C(=O)N1CCC2(CC1)OCC(C(=O)NC1CC1)N2C(=O)c1ccc(F)cc1 (stereo not drawn)	none
CCc1ccc(S(=O)(=O)c2nnn3c2nc(Nc2ccc(F)cc2)c2cc(Cl)ccc23)cc1	Pf Dd2 growth 1.3µM
CCc1ccccc1NC(=O)CN1C(=O)c2cccnc2Sc2ccccc21	none
OC[C@@H]1O[C@H](CN(Cc2cccc(Cl)c2)Cc2cccc(Cl)c2)C(N2CCOCC2)[C@@H]1O (stereo partly drawn)	none
CN(c1ccccc1)c1cc(=O)c2ccnc(N3CCN(c4ccccn4)CC3)c2o1	Pf Dd2 growth 13µM
C[C@]1(CO)[C@H]2Cc3sc(NC(=O)C4CCC4)nc3[C@@H](CC(=O)N3CCOCC3)[C@]2(C)CC[C@H]1O	none
COc1ccc(CNC(=O)[C@@H]2C[C@@H](c3ccc(F)cc3)N(Cc3ccccc3)C2)cc1OC	none
COc1cccc(CNC(=O)c2cc3c(s2)-c2ccccc2OC3)c1	none
CC(=O)NC1(C)CN(Cc2ccc(-c3cccc(F)c3)s2)C1	none
CN1C(=O)c2cccn2CC1CNC(=O)C1CCCC1 (stereo not drawn)	none
CC(C)(C)c1oc(C(N)=O)cc1CN1CCCC(CO)(CC2CC2)C1 (stereo not drawn)	none
O=C(CCNc1c(-c2ccc(F)cc2)nc2cnccn12)NC1CCCC1	none
O=C(C1CCN(c2cn[nH]c(=O)c2)C1)N1CCCC1 (stereo not drawn)	none
COCCOC1CCOC2(CCN(C(=O)c3ccc(OC)cc3)CC2)C1 (stereo not drawn)	none
Cc1cccc(-n2ccnc2SCC(=O)Nc2ccc(F)cc2F)c1C	none
C[S+](=O)([O-])N1Cc2ccccc2CC2(CCCCN2Cc2ccccc2)C1 (stereo not drawn)	none
O=C(c1ccc2ccccc2c1)N1C[C@@H]2C[C@H](C1)c1ccc(NS(=O)(=O)c3cccc(F)c3)c(=O)n1C2	none
O=C1CCCCC(C(=O)NCc2ccco2)N1 (stereo not drawn)	none
Cc1cc(F)ccc1NC(=O)c1csc2c1CCC(C)C2 (stereo not drawn)	Pf Dd2 growth 4.5µM
O=C(NCc1ccco1)N1C[C@@H]2CN(C(=O)C3CC3)C[C@]2(C(=O)O)C1	none
COc1ccc(NC(=O)N2CCCC(Cn3cnc4cccnc43)C2)cc1OC (stereo not drawn)	none
CCOc1ccc(OCC)c(NC(=O)C2CCCN(S(=O)(=O)c3ccc(C)cc3)C2)c1 (stereo not drawn)	none
OC1(CN2CCN(c3nccs3)CC2)CNCCOC1 (stereo not drawn)	none
O=C1CO[C@H](c2ccc(NC(=O)C3CCCCC3)cc2)[C@@H](CO)N1	none
CCCNC(=O)N1CC(Oc2ccc(-c3nc(-c4ccccc4)no3)cc2)C1	none
Cc1ncc2n1C(=O)N(C1CCN(Cc3cccnc3)CC1)C2	none
Cc1ccc(S(=O)(=O)N2CCCC(Cn3c(C)nc4cccnc43)C2)cc1Cl (stereo not drawn)	Pf Dd2 growth 7.1µM
Cn1cccc1CN1CCC2(CN[S+](=O)([O-])c3ccccc3N2)C1 (stereo not drawn)	none
COc1ccc(OC)c(C2Nc3c(C)cc(C)cc3-c3cc(C)nn32)c1 (stereo not drawn)	Pf Dd2 growth 0.251µM
CC(C)(C)OC(=O)N1CCC(c2c(C(=O)NCCN3CCCC3)cnn2-c2ccc(Cl)cc2)CC1	Pf Dd2 growth 7.1µM
COc1cc(C(=O)Nc2ccc(Cl)c(-c3nc4ncccc4o3)c2)cc(OC)c1OC	none
O=C1CN(C(=O)COc2ccc(Cl)cc2)C(c2ccc(F)cc2)c2cc(Cl)ccc2N1 (stereo not drawn)	Pf Dd2 growth 10µM
COc1ccc(CNC[C@H]2O[C@H](Cc3cc(COc4ccccc4)on3)CC[C@@H]2O)cc1	Pf Dd2 growth 3.98µM
O=C(c1ccn[nH]1)N1C[C@@H](COCC2CC2)[C@H](c2ccccn2)C1	none
O=C1Nc2ccccc2CN(Cc2ccc(Cl)cc2)C12CCNCC2	Pf Dd2 growth 7.1µM
CN(C)c1ccc(CN2CCc3nc(N4CCN(c5ccccn5)CC4)ncc3C2)cc1	Pf Dd2 growth 13µM
Cc1cccc(NC(=O)C2CCCN(S(=O)(=O)c3cccc4nonc34)C2)c1 (stereo not drawn)	none
CC(=O)N1CCC(N2CC3(C2)C(=O)N(Cc2ccccc2Cl)C(=O)[C@@H]2C[C@@H](O)CN23)CC1	Pf Dd2 growth 7.1µM
CNC(=O)[C@H]1C[C@H](Oc2cccnc2)CN1C(=O)NCc1ccc(C)cc1	none
C[C@@H](O)CNc1nccc(C2(c3ccccc3Cl)CCNCC2)n1	none
COc1ccc(OC)c(-c2cc(Cl)c3c(c2)CC(CNC(=O)c2c(F)cccc2F)O3)c1 (stereo not drawn)	none
COc1ccccc1NC(=O)Cn1nc2n(c1=O)CCCCC2	none
COCc1ccc2c(c1)c(OC(C)(C)C(=O)NCCCn1ccnc1)nn2Cc1cccc(OC)c1	none
CN1CCC(OC2CCN(C(=O)c3ccccn3)CC2)CC1	none
CCc1ccc(OCCCn2c(-c3ccc(Cl)cc3)nc3ccccc3c2=O)cc1	none
Cc1ccc(N2C(=O)CSC23CCN(C(=O)C2CC2)CC3)cc1	none
CC(=O)c1ccc(N2CCN(S(=O)(=O)c3ccc4[nH]c5c(c4c3)CCCCC5)CC2)cc1	none
COc1cc(CNCCc2ccc(F)cc2)ccc1OCC(O)CN1CCSCC1 (stereo not drawn)	none
O=C(NC1CC1)[C@@H]1C[C@H](Oc2ccccc2)CN1C(=O)Cc1ccccc1	none
CC(C)C[C@@H]1N[C@H](C(=O)NCc2ccccc2Cl)Cc2c[nH]c3cccc1c23	none
COc1cccc(CNC[C@H]2O[C@H](Cc3cc(CN4CCOCC4)on3)CC[C@@H]2O)c1	none
COc1cccc([C@@H]2CN(C(=O)c3cnn(C)c3)C[C@H]2C(=O)O)c1	none
COc1ncccc1C(=O)N1Cc2cnn(Cc3ccc(F)cc3)c2C1	none
COCCNc1nc(N)nc2c1CCN(C(=O)c1cscn1)CC2	none
CCOCCCNC(=O)C1CCCN(c2ncnc3onc(C)c23)C1 (stereo not drawn)	none
Cc1ccc(C)c(C(=O)NCCn2ccn3nc(-c4cc(C)ccc4C)cc3c2=O)c1	none
CCCN1CCC2(CCN([S+](=O)([O-])c3cccs3)CC2)Oc2ccccc21	Pf Dd2 growth 11µM
CN(C)c1ccc(NC(=O)Cn2cc(S(=O)(=O)Cc3cccc(Cl)c3)c3ccccc32)cc1	none
CN1C(=O)CCC2(CNC(=O)Nc3ccccc3)CCC=C12 (stereo not drawn)	none
COc1ccc(-c2ccc(CN)cc2)cc1	none
CC(=O)N1CCN(C(=O)c2cnc(-c3cccnc3)nc2)CC(O)C1 (stereo not drawn)	none
CCN1C(=O)COC[C@@H]1[C@H](O)c1ccc(NC(=O)COc2ccccc2)cc1	none
O=C(Nc1ccsc1)N[C@H]1C[C@H]2C(=O)NC[C@@H](CCC(=O)N3CCOCC3)N2C1	none

Source: PubChem BioAssay
